# aSyn 5UTR act: Activators via SNCA 5'UTR binding, MLPCN; activity score, % (tested at 7.5 µM), hits read low; alpha-synuclein 5'UTR reporter, activators screen; actives 7.1% (n = 300,000); in the data active = activity score below about -60%
# Numbers stand for hits; 0 = inactive. The list is a sample of the results.
SMILES,aSyn 5UTR act
CC(CC(=O)Nc1ccc2c(c1)OCCO2)c1ccccc1 (centres undefined),-161
COC(=O)NCC(C)OC(=O)Nc1ccc(Cl)cc1 (centres undefined),-95
CCc1ccc(-c2cc(C)no2)cc1S(=O)(=O)N1CCN(c2ccccc2)CC1,-73
Cc1[nH]n(-c2ccccc2)c(=O)c1/C=N/Nc1nncc(-c2ccccc2)n1,0
O=c1[nH]c(CN2CCN(C/C=C/c3ccccc3)CC2)nc2ccccc12,-72
Cc1ccc(NC(=O)C2C3/C=C\CCCCC32)cc1 (centres undefined),-83
COC(=O)CCCNC(=O)CCc1nnc(-c2ccc(-c3ccccc3)cc2)o1,0
COc1ccc(C(=O)/C(=C\c2sccc2C)c2nc3ccccc3o2)cc1,-68
Cc1cc(C)c(S(=O)(=O)Nc2ccc(N(C)C)cc2)c(C)c1-n1cnnn1,-79.2
Cc1nc2ccc(NC(=O)c3sccc3C)cc2s1,-164
Nc1nccc(/C=C/c2c(F)cccc2Cl)n1,-103
Nc1ccc(C(=O)OCCc2ccccc2)cc1,-142
COc1ccc(C(=O)Nn2c(SCC(=O)NCc3ccco3)nc3ccccc3c2=O)cc1,0
CCC(=O)Nc1nc2ccc3sc(C)nc3c2s1,-86
O=C(Nc1ccc(O)cc1)c1c(O)c2c([nH]c1=O)CCCC2,-131
Cc1nc(Nc2ccccc2)sc1C,-112
O=C(/C=C/c1ccccc1)N1CCC(c2ccccc2)C1 (centres undefined),-82
COC(=O)Cc1ccc(NC(=O)c2ccc(C(C)(C)C)cc2)cc1,0
O=[N+]([O-])c1cc(CN2CCN(c3ccccc3)CC2)c(O)c2ncccc12,0
Cc1ccc(C)c(NC(=S)Nc2ncccc2C)c1,-136
Cc1c(OCC(=O)C(C)(C)C)ccc2c3c(c(=O)oc12)CCCC3,-97
COc1ccccc1/C=C/C(=O)c1ccc(Cl)cc1,-61.7
CCc1ccc(NC2=NCC(c3ccccc3)S2)cc1 (centres undefined),-140
Cc1cccnc1NC(=O)COc1ccc2c(c1)CCC2,-94
COc1ccc(C(=O)/C=C/C(=O)N(CC(=O)NCCC(C)C)Cc2cccs2)c(O)c1,0
SMILES,aSyn 5UTR act
O=c1[nH][nH]c(-c2ccccc2O)c1C(C[N+](=O)[O-])c1ccc(Br)cc1 (centres undefined),-95
CCOC(=O)c1sc(N)c(C(=O)OCC)c1C,-64.9
COc1ccccc1OCc1cc(C(=O)N(C)CCC2CCCCO2)no1 (centres undefined),-96
CC1(C)CC(CCNC(=O)CCl)(c2ccccc2)CCO1 (centres undefined),-63
O=[N+]([O-])c1ccc(-c2nc(-c3ccncc3)no2)cc1,-74
CSc1ccc(-c2nnn(Cc3ccc(Br)cc3)n2)cc1,-74
Cc1ccc(NC(=S)Nc2nc(CC(=O)Nc3ccccc3)cs2)cc1,-119
COc1ccc(Nc2nc(N)c([N+](=O)[O-])c(NC3CCCCC3)n2)cc1,0
Cc1ccccc1NC(=S)c1ccc2ccccc2n1,-110
Cc1ccc(S(=O)(=O)NCc2ccccc2)cc1C(=O)NC1CCC(C)CC1 (centres undefined),-64
CCc1ccc2[nH]c(=O)c(CN(Cc3ccccc3OC)C(=O)Nc3ccccc3OC)cc2c1,-72
CC(O)/C=C/c1ccc2ccccc2n1 (centres undefined),-153.6
CC(=O)c1cnc2cc(-c3ccc(C)cc3)nn2c1C,-243
Cc1ccc(/C=C2\SC(=S)N(CCCC(=O)Nc3ccc(O)cc3)C2=O)cc1,0
CC(C)C(=O)NCCc1nc(-c2ccc(Cl)cc2)no1,-98.7
COc1cccc(NC(=O)c2ccc3nsnc3c2)c1,-151
Cc1ccc(C(=O)N/N=C2\CCc3ccccc32)c(C)c1,-139
Cc1ccc(NC(=O)Nc2ccc(Cl)c(Cl)c2)nc1,-90
O=C1/C(=C/c2ccc(F)cc2)CCC1C1CCCC1 (centres undefined),-133
C=CCn1c(N)c(C(=O)Nc2ccc(C)cc2)sc1=S,-148.8
CC(C)c1ccc(NC(=O)c2csnn2)cc1,-98
COc1cccc(NC(=O)CNC(=O)c2ccccc2)c1,-66
Cc1ccc2nc(/C=C/c3cccc(F)c3)ccc2c1,-172.2
COc1cc(C(C)=O)ccc1OCc1cc(C(=O)N(C)CCC2CCCCO2)no1 (centres undefined),-188
c1cc2c(cnc3cscc32)s1,-69.2
SMILES,aSyn 5UTR act
CN(CC1COc2ccccc2O1)C(=O)c1ccc(N(C)C)cc1 (centres undefined),-62
Cc1ccc(N2C(=O)c3ccccc3NC2(C(=O)O)c2ccccc2)cc1Cl (centres undefined),-68
CCOC(=O)C(=CNc1ccc2c(c1)CCN2C(C)=O)C(=O)OCC,-78
Cc1ccc(NC(=O)Nc2ccccc2)cc1[N+](=O)[O-],-145
O=C(Nc1ccc(-c2nc3ncccc3o2)cc1)c1ccc(Br)o1,-103
Oc1cccc(Nc2ncnc3c2oc2ccccc23)c1,-134
O=C(Nc1nc(-c2nc3ccccc3s2)cs1)C1CC1,-96
Nc1ccc2c(c1)Cc1cc([N+](=O)[O-])ccc1-2,-79
Cc1ccc(N(CC(=O)Nc2ccc3c(c2)OCCO3)S(C)(=O)=O)cc1,-99.0
Cc1nn(C)c(C)c1S(=O)(=O)N1CCC(C(=O)Nc2ccc3c(c2)OCCO3)CC1,-110.8
Cc1ccc2nc(-c3ccc(NC(=O)CN4CCN(C(=O)c5ccco5)CC4)cc3)sc2c1,-177
COc1cc(/C=C/c2ccc3cccc(O)c3n2)cc(Cl)c1OC,-88.3
Cc1cc(NC(=O)COc2cccc3cccnc23)no1,-95.6
OCc1cc(Br)ccc1OCc1nc2ccccc2s1,-70.3
COc1cc2c(cc1NC(=O)c1cccc([N+](=O)[O-])c1)oc1ccccc12,0
Cc1ccc(C)c(OCc2cc(C(=O)N3CCOCC3)no2)c1,-97
Cc1c(NC(=O)Nc2ccc3c(c2)OCO3)cccc1[N+](=O)[O-],-96
Cc1ccc(-n2ncc(Cl)c2C(=O)NCc2ccccc2)cc1,-83
CCOC(=O)c1cnc2c(ccc3ccccc32)c1Cl,-87.4
COc1ccc2nc(NC(=S)N(C)C)sc2c1,-80.6
CN(C)S(=O)(=O)c1ccc(C(=O)Nc2nnc(-c3ccc4c(c3)CCCC4)o2)cc1,0
CCOC(=O)c1ccc(NC(=O)c2ccccc2[N+](=O)[O-])cc1,-76
O=C(Cc1ccccc1F)Nc1nc(-c2cccs2)cs1,-78
CN(C)c1ccc(NC(=O)c2ccc3nsnc3c2)cc1,-166
Cc1cc(C(=O)NNC(=S)NC(=O)/C=C/c2ccccc2Cl)n[nH]1,-94
SMILES,aSyn 5UTR act
O=C1COc2ccc(OCc3ccc(F)cc3)cc21,-99.8
O=C1C=C(N2CCOCC2)c2ccccc2C1=O,0
COc1ccc2cc(C(=O)N3CCC(Cc4ccccc4)CC3)[nH]c2c1,-77
CCc1ccc(Nc2nc(C)cc(C)n2)cc1,-179
CCOC(=O)Cc1csc(NC(=O)c2sc3nc4c(C)cc(C)cc4cc3c2N)n1,-94
Cc1ccc2nc(/C(C#N)=C/c3ccc(O)c(O)c3)[nH]c2c1,-222
Cc1ccc2nc(NC(=O)c3ccc(Cl)s3)sc2c1,-132.7
Cc1ccc(OCc2cc(C(=O)N3CCCC3)no2)cn1,-70
CCOC(=O)c1cnc(SCC(C)C)nc1N,-103.7
Clc1ccc(-c2cnc3n2CCC3)cc1,-103
Oc1ccc(Cl)cc1CNc1ccc(Br)cn1,-141.8
COc1cc2sc3ccc(C#CC4(O)CCCCC4)cc3c(=O)c2cc1OC,-137
O=C(Nc1ccccc1)OCC1CCCO1 (centres undefined),-84
c1ccc(CNc2nc(NCc3ccccc3)c3ccccc3n2)cc1,0
COc1ccc(Nc2cc(C)c3c(O)cccc3n2)cc1,-140.4

# Source: PubChem (Broad Institute)
